Experimental data taken from PubChem BioAssay (NCI).
About 83,000 compounds went through this panel and 20% of them were active in at least one assay; those are over-represented in the sample as a whole.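 How to read the values: 0–100, growth inhibition (40 = 60% inhibited); 0, no net growth; -100 to 0, cell death (-40 = 40% of starting cells died; -100 = all dead).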 A number with no mark means an inactive call. The source made the active and inactive calls. Rule for the calls: active = growth percent below 10; inactive = the rest.

The compounds below were run on OVCAR-4 ovarian (assay: NCI-60 one-dose screen, 48 h (100 = growth as untreated, 0 = no growth, -100 = all killed)). Details: 10 µM unless noted.
For `Cn1cc(-c2nc(-c3c[nH]c4c(Cl)nccc34)cs2)c2ccccc21`, the growth was 86.4%.
`N/C(=N\c1nc2ccccc2s1)NC(=O)Nc1ccccc1` was tested, and the growth was 73.8%.
`C#Cc1ccc(NC(=O)Cc2ccc(/C=C/C(=O)c3nccn3C)cc2)cc1` gave a growth of 69.9%.
In the case of `Cc1cc2c(C(C)C)c(O)c(O)c(/C=N/O)c2c(O)c1-c1c(C)cc2c(C(C)C)c(O)c(O)c(/C=N/O)c2c1O`, the growth is reported as 28.7%.
With `O=C(Nc1ccc2[nH]ncc2c1)c1csc(Nc2ccccc2)n1` the growth was 61.6%.
In the case of `COC(=O)c1nc(-c2ccccc2)oc1S(=O)(=O)NCC(c1ccc(Cl)cc1)N1CCCCC1` (stereo unspecified), the growth is reported as 89.3%.
`O=C(Nc1ccc(Oc2cccc(F)c2)c(Cl)c1)c1cnccn1` showed a growth of 44.5%.
For `COc1ccc(Nc2nc(Nc3cc(C)[nH]n3)c3cc(OC)c(OC)cc3n2)cc1`, the growth was -83.9% [20 µM] (active).
Compound `COC(=O)c1cc(-c2ccc(OC)c(OC)c2)[nH]c1N/N=C/c1c(Cl)cccc1Cl` has a growth of 69.3%.
Compound `CC(C)=CCC[C@](C)(O)C1CC[C@]2(C)[C@@H]1CC[C@@H]1[C@@]3(C)CC/C(=N\OCCC#N)C(C)(C)[C@@H]3CC[C@]12C` (stereo partly specified) has a growth of 79.9%.
In the case of `N#C/C(=C\c1cccc2cnccc12)N1N=NC2C=CC=CC21` (stereo unspecified), the growth is reported as 25.2%.

Each compound was assayed on SK-OV-3 ovarian in the same assay as above. Details: 10 µM unless noted.
`Cc1cc(=O)oc2cc(Oc3nc(-c4ccccc4)cn4c(-c5ccccc5)cnc34)ccc12` was tested, and the growth was 63.1%.
`Cc1ccc2c(n1)C[C@H](C(C)(C)O)CC[C@H]2C` was tested, and the growth was 99.1%.
`Nc1nc(N)c2c(n1)NC(c1cccc(Nc3ccnc4cc(C(F)(F)F)ccc34)c1)CC(c1ccc(Cl)cc1)=N2` (stereo unspecified) gave a growth of 64.9%.
`C(CCCSC1=NCCN1)CCSC1=NCCN1` showed a growth of 112%.
`O=S(=O)(Nc1ccc(Br)cc1)c1ccc(-c2cnc(C3CC3)o2)cc1` showed a growth of 35.5%.
`Nc1n[nH]c2cccc(C#Cc3cccc(C(=O)Nc4ccc(Cl)c(C(F)(F)F)c4)c3)c12` gave a growth of 106%.
In the case of `NC(=N\N=C/c1ccc(Cl)cc1Cl)/C(N)=N\N=C/c1ccc(Cl)cc1Cl`, the growth is reported as 9.34% (active).
`COc1cc(C(=O)/C=C/c2c(-c3cccs3)nc3sc(C)cn23)cc(OC)c1OC` was tested, and the growth was 12.4%.
With `Nc1nc(=O)n([C@H]2CC=C(CO)O2)cc1F` the growth was 101%.
Work on `COc1ccc(Nc2nccc(Nc3ccc4[nH]ncc4c3)n2)cc1` yielded a growth of 52.1%.
With `Cc1[nH]c(C(=O)Nc2ccccc2OC2CCNC2)c(Cl)c1Cl` (stereo unspecified) the growth was 99.3%.
Compound `CCN1CCN(CCOc2ccc(CNc3ccc4nc(CCC5CCCCC5)[nH]c4c3)cc2)CC1` has a growth of 87.1%.
`O=C1NCCS(=O)(=O)/C1=C\C=C\c1cccc(C(F)(F)F)c1` showed a growth of 85.8%.
With `CCCCCCCCCCCCCC[n+]1ccc2c(C)c3c(c(C)c2c1)c1cc(O)ccc1n3CC` the growth was -19% (active).
`CCCc1cc(CCC)n2nc(N)nc2n1` gave a growth of 105%.
Work on `O=S(=O)(c1ccc(NCSc2nc3ccccc3s2)cc1)c1ccc(NCSc2nc3ccccc3s2)cc1` yielded a growth of 71.3%.
`COc1cc(/C=C2\CN(S(=O)(=O)c3ccc(C)cc3)C/C(=C\c3cc(CN4CCCC4)c(O)c(OC)c3)C2=O)cc(CN2CCCC2)c1O` was tested, and the growth was 33.9%.
With `Cc1cccc(CN(Nc2ccccc2)c2ccccc2)n1` the growth was 104%.
For `O=C(NS(=O)(=O)c1ccccc1)n1cc(-c2ccncc2)c(-c2cc(O)cc(Cl)c2)n1`, the growth was 107%.
In the case of `CCCCN(CCC#N)C(N)=O`, the growth is reported as 109%.
`CCOC(=O)/C(=C/c1ccc([N+](=O)[O-])cc1)C(=O)c1ccccc1` gave a growth of 102%.
In the case of `N#Cc1c(-c2ccc(F)cc2)cc(-c2cccc(Cl)c2)[nH]c1=O`, the growth is reported as 79.3%.
`O=C(Nc1cccc(Cn2c(=O)[nH]c3ccc(Oc4ncccn4)cc3c2=O)c1)c1cccc(Cl)c1` was tested, and the growth was 82.5%.
`O=C1c2c(c3c4cccnc4[nH]c3c3ccc4ccccc4c23)C(=O)N1O` was tested, and the growth was 75.5%.
`COC(=O)c1nc(-c2ccccc2)oc1S(=O)(=O)N1CCN(c2ccc(OC)cc2)CC1` showed a growth of 104%.
For `O=C1c2ccccc2-c2c1c1ccncc1c(=O)n2CCCn1ccnc1`, the growth was 73.6%.
Compound `COc1cc(-c2c(-c3ccccc3)c[nH]c2C(=O)NCCCO)c(OC)c2c1OCO2` has a growth of 96.4%.
`C=C(C)Cn1c(SCC(=O)c2cccs2)nc2sc3c(c2c1=O)CCCC3` gave a growth of 79.1%.
Work on `CNC1=C([N+](=O)[O-])C(c2ccc(OC)cc2)C(C#N)=C(c2ccc[nH]2)O1` (stereo unspecified) yielded a growth of 102%.
`Cn1cc(-c2nc(-c3c[nH]c4c(Cl)nccc34)cs2)c2ccccc21` gave a growth of 108%.
`N/C(=N\c1nc2ccccc2s1)NC(=O)Nc1ccccc1` gave a growth of 51%.
`C#Cc1ccc(NC(=O)Cc2ccc(/C=C/C(=O)c3nccn3C)cc2)cc1` showed a growth of 109%.
Compound `Cc1cc2c(C(C)C)c(O)c(O)c(/C=N/O)c2c(O)c1-c1c(C)cc2c(C(C)C)c(O)c(O)c(/C=N/O)c2c1O` has a growth of 18.2%.
`O=C(Nc1ccc2[nH]ncc2c1)c1csc(Nc2ccccc2)n1` was tested, and the growth was 50.7%.
For `COC(=O)c1nc(-c2ccccc2)oc1S(=O)(=O)NCC(c1ccc(Cl)cc1)N1CCCCC1` (stereo unspecified), the growth was 95.5%.
`O=C(Nc1ccc(Oc2cccc(F)c2)c(Cl)c1)c1cnccn1` showed a growth of 86%.
For `COc1ccc(Nc2nc(Nc3cc(C)[nH]n3)c3cc(OC)c(OC)cc3n2)cc1`, the growth was -96.2% [20 µM] (active).
In the case of `COC(=O)c1cc(-c2ccc(OC)c(OC)c2)[nH]c1N/N=C/c1c(Cl)cccc1Cl`, the growth is reported as 42.2%.
`CC(C)=CCC[C@](C)(O)C1CC[C@]2(C)[C@@H]1CC[C@@H]1[C@@]3(C)CC/C(=N\OCCC#N)C(C)(C)[C@@H]3CC[C@]12C` (stereo partly specified) gave a growth of 84.3%.
For `N#C/C(=C\c1cccc2cnccc12)N1N=NC2C=CC=CC21` (stereo unspecified), the growth was 86.1%.
